In article PMC7862700, “An all-to-all approach to the identification of sequence-specific readers for epigenetic DNA modifications on cytosine”:

Key:
Experiment in all cases: DAPPL (digital affinity profiling via proximity ligation, sequencing); 10 mM Tris-HCl pH 7.5, 50 mM NaCl, 1 mM DTT, 4% glycerol, room temperature, 30 min; GST-TFs on glutathione beads, 16-mer random dsDNA library, 0.1% formaldehyde crosslink after washing; high values mean tight binding
Details in all cases: protein: recombinant; tags: N-terminal GST; dsDNA, one strand shown
ELK4 = molecular target: T1, ELK4 (Homo sapiens, UniProt P28324-2 1-405)
T1 sequence: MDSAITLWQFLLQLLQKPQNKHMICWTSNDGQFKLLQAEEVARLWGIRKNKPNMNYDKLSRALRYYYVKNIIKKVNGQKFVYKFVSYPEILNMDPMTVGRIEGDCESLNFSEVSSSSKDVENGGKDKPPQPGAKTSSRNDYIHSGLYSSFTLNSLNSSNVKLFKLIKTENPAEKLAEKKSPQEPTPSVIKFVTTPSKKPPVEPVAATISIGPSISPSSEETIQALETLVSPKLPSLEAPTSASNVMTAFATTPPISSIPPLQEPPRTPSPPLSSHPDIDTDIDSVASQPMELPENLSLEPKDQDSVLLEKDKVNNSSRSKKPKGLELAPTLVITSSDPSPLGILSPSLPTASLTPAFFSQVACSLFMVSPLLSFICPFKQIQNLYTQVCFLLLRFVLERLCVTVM
In short: (§1)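 Binding signal is defined as a hexamer's read frequency for one factor over its frequency for the tag-only sample. To obtain reads, GST-fused human transcription factors were expressed in yeast, captured on glutathione beads, barcoded with DNA and pooled with that sample. Pools met 200 nmole of a 16-mer random double-stranded DNA library in Tris/NaCl/DTT/glycerol buffer for 30 min at room temperature before washing, 0.1% formaldehyde crosslinking, proximity ligation (BsaI/T4 ligase, 1 h, 37 °C), PCR and Illumina NextSeq500 sequencing.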

ELF3 = molecular target: T2, ELF3 (Homo sapiens, UniProt P78545 1-371)
T2 sequence: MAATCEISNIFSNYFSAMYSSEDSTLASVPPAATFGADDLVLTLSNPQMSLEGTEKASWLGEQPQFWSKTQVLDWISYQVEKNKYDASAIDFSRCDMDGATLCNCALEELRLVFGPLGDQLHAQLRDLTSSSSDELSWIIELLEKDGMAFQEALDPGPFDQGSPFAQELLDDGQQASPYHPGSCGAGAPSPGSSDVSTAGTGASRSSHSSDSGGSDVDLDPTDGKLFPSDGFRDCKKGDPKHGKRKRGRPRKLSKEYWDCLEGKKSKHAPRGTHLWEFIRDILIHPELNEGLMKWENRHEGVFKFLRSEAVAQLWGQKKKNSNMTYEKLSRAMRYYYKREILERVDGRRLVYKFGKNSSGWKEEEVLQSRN
In short: as §1

ETV7 = molecular target: T3, ETV7 (Homo sapiens, UniProt Q9Y603 1-341)
T3 sequence: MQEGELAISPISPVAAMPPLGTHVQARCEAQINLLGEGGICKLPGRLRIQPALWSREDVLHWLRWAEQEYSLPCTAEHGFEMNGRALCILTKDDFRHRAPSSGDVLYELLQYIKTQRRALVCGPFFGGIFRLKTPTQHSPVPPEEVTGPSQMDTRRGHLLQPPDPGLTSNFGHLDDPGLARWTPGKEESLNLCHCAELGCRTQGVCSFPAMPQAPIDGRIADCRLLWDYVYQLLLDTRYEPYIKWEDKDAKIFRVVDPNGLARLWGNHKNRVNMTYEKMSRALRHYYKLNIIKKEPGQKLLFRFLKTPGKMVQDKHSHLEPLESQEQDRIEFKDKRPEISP
In short: as §1

SPDEF = molecular target: T4, SPDEF (Homo sapiens, UniProt O95238 1-335)
T4 sequence: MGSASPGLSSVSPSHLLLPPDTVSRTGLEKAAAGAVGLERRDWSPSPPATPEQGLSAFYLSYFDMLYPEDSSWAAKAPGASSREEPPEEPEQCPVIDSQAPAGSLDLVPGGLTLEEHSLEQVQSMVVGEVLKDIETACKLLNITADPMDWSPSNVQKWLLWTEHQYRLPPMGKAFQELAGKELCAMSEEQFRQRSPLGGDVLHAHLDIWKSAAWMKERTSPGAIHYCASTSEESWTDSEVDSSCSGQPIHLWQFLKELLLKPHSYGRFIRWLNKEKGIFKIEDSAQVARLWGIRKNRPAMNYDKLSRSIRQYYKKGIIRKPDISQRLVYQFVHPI
In short: as §1

ETV2 = molecular target: T5, ETV2 (Homo sapiens, UniProt O00321 1-342)
T5 sequence: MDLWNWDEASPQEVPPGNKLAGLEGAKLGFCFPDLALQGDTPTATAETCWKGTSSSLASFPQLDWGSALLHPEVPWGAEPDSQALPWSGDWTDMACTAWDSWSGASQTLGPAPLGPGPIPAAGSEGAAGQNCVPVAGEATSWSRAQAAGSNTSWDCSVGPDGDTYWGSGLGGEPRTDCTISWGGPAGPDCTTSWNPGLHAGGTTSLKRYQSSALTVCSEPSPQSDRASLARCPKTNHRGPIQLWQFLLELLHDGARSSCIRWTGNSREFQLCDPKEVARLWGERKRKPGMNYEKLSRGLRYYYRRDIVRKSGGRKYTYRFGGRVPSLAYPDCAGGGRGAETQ
In short: as §1

CRX = CRX (Homo sapiens, UniProt O43186 1-299)
In short: as §1

CRX, sequence (O43186 whole entry): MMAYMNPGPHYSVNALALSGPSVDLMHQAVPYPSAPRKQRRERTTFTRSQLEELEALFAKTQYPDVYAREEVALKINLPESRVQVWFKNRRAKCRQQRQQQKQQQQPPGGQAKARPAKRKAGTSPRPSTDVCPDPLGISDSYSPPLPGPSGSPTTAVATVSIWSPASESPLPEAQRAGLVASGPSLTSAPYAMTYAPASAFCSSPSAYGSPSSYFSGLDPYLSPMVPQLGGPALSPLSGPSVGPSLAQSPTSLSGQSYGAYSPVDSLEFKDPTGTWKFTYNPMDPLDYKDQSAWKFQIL

Sequence	binding signal (ELK4)	binding signal (ELF3)	binding signal (ETV7)	binding signal (SPDEF)	binding signal (ETV2)	binding signal (CRX)
CCGATG	1.07 fold enrichment (6-mer frequency, TF over GST control)	1.11 fold enrichment (6-mer frequency, TF over GST control)	1.1 fold enrichment (6-mer frequency, TF over GST control)			
TGGACC	1.03 fold enrichment (6-mer frequency, TF over GST control)	1.19 fold enrichment (6-mer frequency, TF over GST control)	1.03 fold enrichment (6-mer frequency, TF over GST control)	1.05 fold enrichment (6-mer frequency, TF over GST control)		
TCAACA	1.03 fold enrichment (6-mer frequency, TF over GST control)	1.12 fold enrichment (6-mer frequency, TF over GST control)		1.07 fold enrichment (6-mer frequency, TF over GST control)		
ACATGG	1.22 fold enrichment (6-mer frequency, TF over GST control)	1.17 fold enrichment (6-mer frequency, TF over GST control)	1.08 fold enrichment (6-mer frequency, TF over GST control)			
GCCCAC	1 fold enrichment (6-mer frequency, TF over GST control)	1.03 fold enrichment (6-mer frequency, TF over GST control)		1.06 fold enrichment (6-mer frequency, TF over GST control)		
TGCCAA	1.06 fold enrichment (6-mer frequency, TF over GST control)	1.17 fold enrichment (6-mer frequency, TF over GST control)	1.01 fold enrichment (6-mer frequency, TF over GST control)	1.08 fold enrichment (6-mer frequency, TF over GST control)		
ACCACC	1.16 fold enrichment (6-mer frequency, TF over GST control)	1.21 fold enrichment (6-mer frequency, TF over GST control)		1.17 fold enrichment (6-mer frequency, TF over GST control)		
GTCTTG	1.02 fold enrichment (6-mer frequency, TF over GST control)		1.19 fold enrichment (6-mer frequency, TF over GST control)	1.05 fold enrichment (6-mer frequency, TF over GST control)		
ACCACA	1.13 fold enrichment (6-mer frequency, TF over GST control)	1.02 fold enrichment (6-mer frequency, TF over GST control)				
AAGGGT	1.15 fold enrichment (6-mer frequency, TF over GST control)		1.1 fold enrichment (6-mer frequency, TF over GST control)			
TGCTGC	1.22 fold enrichment (6-mer frequency, TF over GST control)	1.11 fold enrichment (6-mer frequency, TF over GST control)	1.1 fold enrichment (6-mer frequency, TF over GST control)	1.05 fold enrichment (6-mer frequency, TF over GST control)		
CCATGC	1.13 fold enrichment (6-mer frequency, TF over GST control)	1.18 fold enrichment (6-mer frequency, TF over GST control)	1.1 fold enrichment (6-mer frequency, TF over GST control)	1.06 fold enrichment (6-mer frequency, TF over GST control)		
CCGCTG	1.2 fold enrichment (6-mer frequency, TF over GST control)	1.01 fold enrichment (6-mer frequency, TF over GST control)	1.16 fold enrichment (6-mer frequency, TF over GST control)	1.01 fold enrichment (6-mer frequency, TF over GST control)		
GGTTTT	1.03 fold enrichment (6-mer frequency, TF over GST control)	1.14 fold enrichment (6-mer frequency, TF over GST control)	1.1 fold enrichment (6-mer frequency, TF over GST control)	1.07 fold enrichment (6-mer frequency, TF over GST control)	1.2 fold enrichment (6-mer frequency, TF over GST control)	1.19 fold enrichment (6-mer frequency, TF over GST control)
AAAGCG	1.25 fold enrichment (6-mer frequency, TF over GST control)	1.14 fold enrichment (6-mer frequency, TF over GST control)	1.11 fold enrichment (6-mer frequency, TF over GST control)	1.03 fold enrichment (6-mer frequency, TF over GST control)	1.06 fold enrichment (6-mer frequency, TF over GST control)	1.14 fold enrichment (6-mer frequency, TF over GST control)
CCACCT	1.21 fold enrichment (6-mer frequency, TF over GST control)	1.3 fold enrichment (6-mer frequency, TF over GST control)		1.19 fold enrichment (6-mer frequency, TF over GST control)		
GCTGCC	1.2 fold enrichment (6-mer frequency, TF over GST control)		1.04 fold enrichment (6-mer frequency, TF over GST control)	1.09 fold enrichment (6-mer frequency, TF over GST control)		

Sequence	binding signal (ELK4)	binding signal (ELF3)	binding signal (ETV7)	binding signal (SPDEF)	binding signal (ETV2)	binding signal (CRX)
GCGCGC	1.1 fold enrichment (6-mer frequency, TF over GST control)	1.05 fold enrichment (6-mer frequency, TF over GST control)	1.05 fold enrichment (6-mer frequency, TF over GST control)			
GTCTAC	1 fold enrichment (6-mer frequency, TF over GST control)			1.11 fold enrichment (6-mer frequency, TF over GST control)		
GCCCCA	1.06 fold enrichment (6-mer frequency, TF over GST control)			1.03 fold enrichment (6-mer frequency, TF over GST control)		
GTTGAT	1.17 fold enrichment (6-mer frequency, TF over GST control)			1.07 fold enrichment (6-mer frequency, TF over GST control)		1.1 fold enrichment (6-mer frequency, TF over GST control)
GTCCCA	1.13 fold enrichment (6-mer frequency, TF over GST control)	1.08 fold enrichment (6-mer frequency, TF over GST control)	1.13 fold enrichment (6-mer frequency, TF over GST control)			
TGGTGC	1.14 fold enrichment (6-mer frequency, TF over GST control)		1.07 fold enrichment (6-mer frequency, TF over GST control)	1.19 fold enrichment (6-mer frequency, TF over GST control)		
CATCGC	1.14 fold enrichment (6-mer frequency, TF over GST control)		1.11 fold enrichment (6-mer frequency, TF over GST control)			
AGCAAC	1.12 fold enrichment (6-mer frequency, TF over GST control)		1.1 fold enrichment (6-mer frequency, TF over GST control)	1.08 fold enrichment (6-mer frequency, TF over GST control)		
CATACG	1.07 fold enrichment (6-mer frequency, TF over GST control)	1.07 fold enrichment (6-mer frequency, TF over GST control)		1.1 fold enrichment (6-mer frequency, TF over GST control)		
CGGCCT	1.13 fold enrichment (6-mer frequency, TF over GST control)	1.03 fold enrichment (6-mer frequency, TF over GST control)	1.23 fold enrichment (6-mer frequency, TF over GST control)	1.12 fold enrichment (6-mer frequency, TF over GST control)		
AAGGCA	1.03 fold enrichment (6-mer frequency, TF over GST control)		1.05 fold enrichment (6-mer frequency, TF over GST control)			
TGGTCA	1.04 fold enrichment (6-mer frequency, TF over GST control)	1.1 fold enrichment (6-mer frequency, TF over GST control)				
CCACAC	1.04 fold enrichment (6-mer frequency, TF over GST control)			1.13 fold enrichment (6-mer frequency, TF over GST control)		
ATGGTG	1.17 fold enrichment (6-mer frequency, TF over GST control)	1.07 fold enrichment (6-mer frequency, TF over GST control)		1.14 fold enrichment (6-mer frequency, TF over GST control)		
TTGGTC	1.15 fold enrichment (6-mer frequency, TF over GST control)		1.18 fold enrichment (6-mer frequency, TF over GST control)	1.06 fold enrichment (6-mer frequency, TF over GST control)		
ACGTTG	1.12 fold enrichment (6-mer frequency, TF over GST control)		1.1 fold enrichment (6-mer frequency, TF over GST control)	1.17 fold enrichment (6-mer frequency, TF over GST control)		
